This is part of a sample that, as a whole, favours compounds with a hit. Of some 79,000 tested, about 15% had one in any assay. Calls of active or inactive are those of the source. No stated cut-off is given here; in the data, active means growth inhibition above about 70%; inactive means the rest.
Experiments:
[1] = NCI Yeast Anticancer Drug Screen. Data for the rad50 strain (AID 155);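 further: 0% = growth of vehicle-only cultures of the same strain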; details: S. cerevisiae rad50 strain growth inhibition, stronger effect = higher value
In short: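 Vehicle-treated cultures provide the reference for the growth inhibition reported for compound-exposed, repair-deficient yeast.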

[2] = NCI Yeast Anticancer Drug Screen. Data for the mec2-1 strain (AID 157); details: S. cerevisiae mec2-1 strain, stronger effect = higher value
In short: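 Test agents were screened against the mec2-1 yeast strain, with defined DNA repair or cell cycle alteration. Growth was scored as inhibition against vehicle-only controls.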

[3] = NCI Yeast Anticancer Drug Screen. Data for the sgs1 mgt1 strain (AID 161);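 further: 0% = growth of cultures given vehicle only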; details: S. cerevisiae sgs1 mgt1 strain, stronger effect = higher value
In short: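 Genetically altered yeast, compound exposure, growth inhibition relative to vehicle.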

[4] = NCI Yeast Anticancer Drug Screen. Data for the cln2 rad14 strain (AID 165);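 further: 0% = growth equal to vehicle treated cultures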; details: S. cerevisiae cln2 rad14 strain, stronger effect = higher value
In short: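 Growth of compound-exposed yeast (cln2 rad14 genotype) measured and expressed as inhibition relative to vehicle.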

[5] = NCI Yeast Anticancer Drug Screen. Data for the bub3 strain (AID 167); details: S. cerevisiae bub3 mutant strain, stronger effect = higher value
In short: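 Mutant yeast screening strain plus compound; vehicle-treated cultures serve as the 0% inhibition reference.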

[6] = NCI Yeast Anticancer Drug Screen. Data for the mlh1 rad18 strain (AID 175); details: S. cerevisiae mlh1 rad18 strain growth inhibition, stronger effect = higher value
In short: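 In this whole-cell yeast screen, a strain with altered DNA damage repair is challenged with compound, and its growth is measured against matched vehicle-treated controls.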

[7] = at 5.0 µM (retest, dose inferred, filed as 0.5)
[8] = at 50.0 µM (retest, dose inferred, filed as 5.0)

Measured: growth inhibition

N#Cc1c2c(c(N=[N+]=[N-])n3c1nc1ccccc13)CCCC2
active: [1]; [8] 95% | [1]; at 50.0 µM 87.2% | [2]; [8] 98% | [2]; at 50.0 µM 92.3% | [3]; [8] 99% | [3]; at 50.0 µM 91.5% | [4]; [8] 97% | [4]; at 50.0 µM 90% | [5]; [8] 95% | [5]; at 50.0 µM 90.9% | [6]; [8] 98% | [6]; at 50.0 µM 89.7%
inactive: [1]; [7] 47% | [2]; [7] 36% | [3]; [7] 45% | [4]; [7] 28% | [5]; [7] 43% | [6]; [7] 50%

CC(=O)C(C(C)=O)C1C=CC=CC=C1
active: [1]; [8] 93% | [1]; at 50.0 µM 97% | [2]; [8] 87% | [2]; at 50.0 µM 92.5% | [3]; [8] 90% | [3]; at 50.0 µM 91.8% | [4]; [8] 77% | [4]; at 50.0 µM 80% | [5]; [8] 86% | [5]; at 50.0 µM 92.5% | [6]; [8] 92% | [6]; at 50.0 µM 96.9%
inactive: [1]; [7] -149% | [2]; [7] -42% | [3]; [7] -59% | [4]; [7] -59% | [5]; [7] -73% | [6]; [7] -139%

COC(=O)C1=CCC[C@H]2C1(C)CCC(C)C21CC(c2ccoc2)OC1=O (some centres not stated)
active: [1]; [8] 75% | [2]; [8] 85% | [3]; [8] 90% | [3]; at 50.0 µM 72.2% | [5]; [8] 83% | [6]; [8] 87% | [6]; at 50.0 µM 76.2%
inactive: [1]; [7] -8% | [1]; at 50.0 µM 50.5% | [2]; [7] 8% | [2]; at 50.0 µM 55.6% | [3]; [7] 10% | [4]; [7] -16% | [4]; [8] 14% | [4]; at 50.0 µM 28.9% | [5]; [7] -8% | [5]; at 50.0 µM 67.2% | [6]; [7] 10%

Cc1cc2ccccc2c[n+]1Cc1ccc2ccccc2n1
inactive: [1]; [7] -6% | [1]; [8] -1% | [1]; at 50.0 µM 53.6% | [2]; [7] 9% | [2]; [8] 45% | [2]; at 50.0 µM 29.4% | [3]; [7] -13% | [3]; [8] 12% | [3]; at 50.0 µM 65.4% | [4]; [7] -8% | [4]; [8] -24% | [4]; at 50.0 µM 21.6% | [5]; [7] -5% | [5]; [8] 23% | [5]; at 50.0 µM 49.3% | [6]; [7] 1% | [6]; [8] 41% | [6]; at 50.0 µM 69.3%

c1ccc2c3[nH]c(c2c1)=Nc1ccc(cc1)-c1nc2ccc(cc2o1)N=c1[nH]c(c2ccccc12)=Nc1ccc2nc(oc2c1)-c1ccc(cc1)N=3
inactive: [1]; [7] 28% | [2]; [7] 18% | [3]; [7] 30% | [4]; [7] 17% | [5]; [7] 31% | [6]; [7] 50%
active: [1]; [8] 94% | [1]; at 50.0 µM 78.2% | [2]; [8] 93% | [2]; at 50.0 µM 84.8% | [3]; [8] 94% | [3]; at 50.0 µM 82.7% | [4]; [8] 81% | [4]; at 50.0 µM 84% | [5]; [8] 95% | [5]; at 50.0 µM 77% | [6]; [8] 93% | [6]; at 50.0 µM 88.6%

CC(C)C1=CC23CCC4C(C)(C(=O)O)CCCC4(C)C2CC1C(C(=O)O)C3C(=O)O (configuration not stated)
active: [1]; [7] 80% | [1]; [8] 99% | [1]; at 50.0 µM 98.4% | [2]; [7] 89% | [2]; [8] 99% | [2]; at 50.0 µM 98.1% | [3]; [8] 98% | [3]; at 50.0 µM 94.9% | [4]; [7] 86% | [4]; [8] 99% | [4]; at 50.0 µM 98% | [5]; [7] 84% | [5]; [8] 99% | [5]; at 50.0 µM 97.6% | [6]; [7] 88% | [6]; [8] 98% | [6]; at 50.0 µM 96%
inactive: [3]; [7] 52%

O=C(c1ccc(F)cc1)c1ccc(Cl)cc1Cl
active: [1]; [7] 96% | [1]; [8] 98% | [1]; at 50.0 µM 97% | [2]; [7] 100% | [2]; [8] 99% | [2]; at 50.0 µM 98.7% | [3]; [7] 100% | [3]; [8] 99% | [3]; at 50.0 µM 93.5% | [4]; [7] 99% | [4]; [8] 100% | [4]; at 50.0 µM 98.2% | [5]; [7] 99% | [5]; [8] 100% | [5]; at 50.0 µM 98.9% | [6]; [7] 99% | [6]; [8] 99% | [6]; at 50.0 µM 99.2%

COC(=O)/C(C(C)=O)=C(\OC(C)=O)c1ccc(OC)c(OC)c1
active: [1]; [8] 80% | [1]; at 50.0 µM 93.5% | [2]; [8] 93% | [2]; at 50.0 µM 91% | [3]; [8] 88% | [4]; [8] 85% | [4]; at 50.0 µM 95.5% | [5]; [8] 86% | [5]; at 50.0 µM 98.1% | [6]; [8] 91%
inactive: [1]; [7] -14% | [2]; [7] -11% | [3]; [7] -5% | [3]; at 50.0 µM 46.2% | [4]; [7] -11% | [5]; [7] -2% | [6]; [7] -19% | [6]; at 50.0 µM 60%

O=C1C(=O)c2ccc(Br)cc2C(O)=C1C(c1ccccc1)c1ccccc1
inactive: [1]; [7] 29% | [1]; [8] 60% | [1]; at 50.0 µM 25.6% | [2]; [7] 28% | [2]; at 50.0 µM 30.5% | [3]; [7] 4% | [3]; at 50.0 µM 7.4% | [4]; [7] 24% | [4]; [8] 63% | [4]; at 50.0 µM 14.2% | [5]; [7] 36% | [5]; at 50.0 µM 21.2% | [6]; [7] 28% | [6]; [8] 69% | [6]; at 50.0 µM 32.5%
active: [2]; [8] 70% | [3]; [8] 74% | [5]; [8] 70%
